Vc quorum ag: quorum light induction in luxS cqsA deficient V. cholerae; V. cholerae BH1578 lux reporter, luminescence, 6 h; activation, % at 18.7 µM; 350,000 compounds, 0.16% hits; in the data active means activation mostly above about 9.7%, no sharp cut-off
SARS 3CLpro inh: SARS-CoV 3CLpro protease inhibition; recombinant SARS-CoV 3CLpro, quenched FRET peptide cleavage; inhibition, % at 6 µM; 290,000 compounds, 0.14% hits; AID 1706; in the data active means inhibition above about 12%
GDH-TPI counter: counter-screen for M. tuberculosis FBA inhibitors: GDH-TPI coupled enzymes | AID 588335 | GDH-TPI coupled enzyme counterscreen, NADH absorbance | inhibition, % at 4.8 µM | 360,000 compounds, 1.2% hits; in the data active means inhibition above about 30%
PrPC TRFRET: inhibitors of human cell surface prion protein PrPC; P04156; TR-FRET read-out; inhibition, % at 13.8 µM; 370,000 compounds, 0.43% hits; in the data active means inhibition above about 24%
Mtb FBA inh: inhibits M. tuberculosis FBA enzyme; P9WQA3; purified M. tuberculosis FBA, fluorescence read-out; inhibition, % at 1 µM; 360,000 compounds, 2.3% hits; AID 588726; in the data active means inhibition above about 27%
Target sequence (P9WQA3 whole entry, looked up): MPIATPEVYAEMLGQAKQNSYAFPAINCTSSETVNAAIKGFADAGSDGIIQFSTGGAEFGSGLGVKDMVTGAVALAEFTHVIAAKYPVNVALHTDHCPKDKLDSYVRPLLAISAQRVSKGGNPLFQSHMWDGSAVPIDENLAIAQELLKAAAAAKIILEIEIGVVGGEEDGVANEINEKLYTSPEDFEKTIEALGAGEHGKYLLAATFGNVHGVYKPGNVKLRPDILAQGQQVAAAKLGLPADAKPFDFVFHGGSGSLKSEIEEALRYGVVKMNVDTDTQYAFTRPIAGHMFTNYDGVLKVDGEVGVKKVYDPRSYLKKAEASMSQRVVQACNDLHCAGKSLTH
Large screens that a line does not name were inactive; ! = repeats disagree. An excerpt weighted towards active compounds, which were near 3.9% of everything screened.

O=C(O)c1nc(Cl)c(Cl)c(N/N=C/c2ccccc2C(F)(F)F)c1Cl	GDH-TPI counter 31
Cn1cc(C(=O)C(=O)N2CCOCC2)c2ccccc21	GDH-TPI counter 31
O=Cc1ccc(-c2cccs2)s1	Mtb FBA inh active (no result: SARS 3CLpro inh)
CCCn1c(C)nc2c(c1=O)c1nc3ccccc3nc1n2CCC1=CCCCC1	Mtb FBA inh 91.3
CN(C)/C=N/c1nc2nccc(-c3cccs3)n2n1	Mtb FBA inh 188
O=C(O)C(Oc1ccc2ccccc2c1)c1ccccc1 (stereo not drawn)	none (no result: SARS 3CLpro inh)
CC(C)(C)c1ccc(-c2nnc(SCC3CCCCO3)n2-c2ccc(Cl)cc2)cc1 (stereo not drawn)	none (no result: Vc quorum ag, SARS 3CLpro inh, GDH-TPI counter, Mtb FBA inh)
COc1ccc(O)c(C(=O)CC(=O)c2ccccc2C)c1	none
Cc1ccc(-c2cn3cccc(C)c3n2)cc1	none
NNC(=O)Cn1c(-c2ccccn2)nc2ccccc21	none
CC(C)CC(CO)N1CCN(C(=O)c2ccc(Cl)cc2)CCC1=O (stereo not drawn)	none (no result: SARS 3CLpro inh)
Clc1c(-c2ccccc2)nc2ccccn12	none
Cc1ccc(NC(=S)NNc2ccc([N+](=O)[O-])cc2S(=O)(=O)Nc2ccccc2C(=O)O)cc1C	none
COCCN(CCOC)C(=O)c1cc2c(=O)n3ccccc3nc2s1	GDH-TPI counter 32, Mtb FBA inh active
CC1(C)CC(=O)c2sc(NC(=O)CN3C(=O)CCC3=O)nc2C1	GDH-TPI counter 32
CCN(CC)c1ccc(/C=N/Nc2ccc(C)cc2)c(O)c1	PrPC TRFRET 25.2
COc1cccc(OCc2ccc(C(=O)NCC3CCCO3)cc2)c1 (stereo not drawn)	none
O=C(COC(=O)c1cc(S(=O)(=O)N2CCOCC2)ccc1F)Nc1ccccc1C(F)(F)F	none (no result: SARS 3CLpro inh)
CCCCNC(=O)Nc1nnc(C(C)(C)C)s1	none
COc1ccc(CNC(=O)COC(=O)c2ccccc2C(=O)c2ccccc2)cc1	none
COc1cc(/C=N/Nc2nc3ccccc3[nH]2)ccc1O	GDH-TPI counter 50
COc1ccc(NCC(=O)N/N=C/C=C\c2ccccc2)cc1	GDH-TPI counter 31
COC(=O)C1=C(C)N(C)C(=NCC2CC2)NC1c1ccccc1 (stereo not drawn)	none (no result: Vc quorum ag, SARS 3CLpro inh, GDH-TPI counter, Mtb FBA inh)
O=C(Cc1cscn1)c1ccc(O)cc1O	GDH-TPI counter 37.5
CCOc1ccc(-c2cc(C)[n+](CCN3CCOCC3)c(-c3ccc(OCC)cc3)c2)cc1	GDH-TPI counter 41.0
COc1ccc(/C=C(/NC(=O)c2ccccc2)C(=O)N/N=C/c2ccc3c(c2)OCO3)cc1OC	GDH-TPI counter 64.5
Cc1ccc(-n2c(N)c(C(=O)Nc3c(C)n(C)n(-c4ccccc4)c3=O)c3nc4ccccc4nc32)cc1	none
O=C(NCCO)c1ccc(-c2cnc3cccnn23)cc1	Mtb FBA inh active (no result: SARS 3CLpro inh)
CC(=O)N/C(=C\c1ccccc1)C(=O)OCc1cccc(S(=O)(=O)N(C)C)c1	none
O=C(NC(=S)NNC(=O)c1ccccc1O)c1ccco1	GDH-TPI counter 30.9
N#CC1C(=O)Nc2cccnc21 (stereo not drawn)	Mtb FBA inh active (no result: SARS 3CLpro inh)
CCC/C=C/c1ccc(CN2C(CC(C)C)C(=O)N(Cc3cn(Cc4ccco4)nn3)CCS2(=O)=O)cc1 (stereo not drawn)	none (no result: SARS 3CLpro inh)
Cc1noc2ncnc(Sc3ccc(Br)cc3)c12	none
CC(C)N(Cc1nc(-c2ccc3c(c2)OCO3)no1)Cc1nccn1C	none
CN(C(=O)c1cccc(NC(=O)Cc2ccc(NC(=O)C3CCN(C(=O)C4CCCCC4)CC3)cc2)c1)C1CC1	none (no result: SARS 3CLpro inh)
CCCCc1cc(=O)oc2c(CN3CCCC3)c(O)c(Cl)cc12	Mtb FBA inh active
CC(C)c1cccc(C(C)C)c1NC(=O)CN1C(=O)NC2(CCCCCCC2)C1=O	none (no result: SARS 3CLpro inh)
N#Cc1nc(-c2ccc(F)cc2)oc1N1CCCCC1	Mtb FBA inh 178.2
CC(C)N(C)CCOC(=O)C1COc2ccccc2O1 (stereo not drawn)	none
Cc1cccc(C)c1-n1cccc1/C=C1/C(=N)N2C(=NC1=O)SN=C2S(C)(=O)=O	GDH-TPI counter 32
Cc1nc(CC(=O)c2ccc(O)c(C)c2O)cs1	GDH-TPI counter 59.3
CC1(C)CC(=O)c2sc(NS(C)(=O)=O)nc2C1	GDH-TPI counter 35
CC(C)(C)S(=O)(=O)c1cnc2c(S(=O)(=O)c3ccccc3)cnn2c1N	none
Cn1nc(C(=O)Nc2nc3ccc(S(C)(=O)=O)cc3s2)ccc1=O	GDH-TPI counter 61
O=C(NN=Cc1ccc(F)c(F)c1)c1ccc(NS(=O)(=O)c2cccs2)cc1	GDH-TPI counter 46 (no result: Vc quorum ag, SARS 3CLpro inh)
O=c1[nH]nc(N/N=C/c2ccc(Cl)cc2Cl)c(=O)[nH]1	GDH-TPI counter 37.5
O=C(NCCC1=CCCCC1)c1coc(=O)c(Br)c1	GDH-TPI counter 39.0
O=C(NCCN1CCc2ccccc2C1)Nc1ccc([N+](=O)[O-])cc1	GDH-TPI counter 40.3
Cc1c(CC(=O)N2CCC(C(=O)O)CC2)c(=O)oc2cc3c(cc12)CCC1(CCCCC1)O3	GDH-TPI counter 41.2, Mtb FBA inh active
O=C(CSc1nncn1-c1ccccc1F)NC1CC1	none (no result: SARS 3CLpro inh)
COc1ccc2cc3cc(C(=O)N(C)C4CCCCC4)oc3nc2c1	GDH-TPI counter 39 (no result: PrPC TRFRET)
CN(C)c1ccc(C=C2C(=O)NC(=O)NC2=O)cc1	GDH-TPI counter 30.8 (no result: SARS 3CLpro inh)
CN(CCNC(=O)c1cc2c(=O)n(C)c3ccccc3c2n1C)Cc1ccccc1	none
Cc1cccc(-c2nc(CS(=O)CC(=O)NCCc3ccc(Cl)cc3)c(C)o2)c1 (stereo not drawn)	none
CCOC(=O)C1ON2CCCCC2C1(O)C(F)(F)F (stereo not drawn)	none
CC(C)(C)c1ccc(CC(=O)N2CCC2(C)C(=O)NCCC#N)cc1 (stereo not drawn)	none (no result: SARS 3CLpro inh)
O=C(N/N=C/c1ccc(N2CCOCC2)s1)c1ccc(NS(=O)(=O)c2cccs2)cc1	GDH-TPI counter 45
CCOC(=O)c1ccc(-c2ccc(/C=C(\C#N)C(=O)NCC3CCCO3)o2)cc1 (stereo not drawn)	GDH-TPI counter 33.9
CCN(CC)S(=O)(=O)c1ccc(N/N=C(\C)c2ccncc2)nc1	GDH-TPI counter 38
O=C1NCCc2c1[nH]c1ccccc21	Mtb FBA inh 27.2
CC(CC(=O)Nc1nnc(CC(C)(C)C)s1)c1ccccc1 (stereo not drawn)	none
CCC1CCCCN1C(=O)CCS(=O)(=O)c1ccccc1 (stereo not drawn)	none
Cc1ccc2c(c1)c1ncnc(N3CCOCC3)c1n2C	Mtb FBA inh 126

High-throughput results: PubChem, several laboratories
